Bioassay records: PubChem BioAssay, National Center for Advancing Translational Sciences (NCATS)
Shiga inhibitor – A qHTS for Small Molecule Inhibitors of Shiga Toxin; inhibition, % at 38.7 µM; Vero cells, Shiga toxin protein synthesis inhibition reporter; 290,000 compounds, 9.2% hits; in the data active = inhibition mostly above about 28%, no sharp cut-off; inactive = mostly below about 43%; also: 0% is about no effect
Marburg entry inh – qHTS for inhibitors of binding or entry into cells for Marburg Virus. Marburg virus pseudotyped entry inhibition, cell reporter. Potency, µM (titrated, usually from 37.8 µM), for inactives: at the highest dose activity change, negative = inhibition, actives largely listed as inhibitors. 300,000 compounds, 1.8% hits. AID 540276, 2011; calls by dose curve; tested in HEK293 cells; also: potency is read from the fitted curve at half-maximal effect; % is scaled to controls: 0 for no effect and ±100 for the full control effect
CHX counter – Cycloheximide Counterscreen for Small Molecule Inhibitors of Shiga Toxin | 300,000 compounds, 12% hits | AID 2314, 2010 | max response, % | cell reporter, cycloheximide protein synthesis inhibition counterscreen; in the data active = max response mostly above about 13%, no sharp cut-off; inactive = mostly below about 14%; also: read at 38.3 µM for the half of the compounds with a filed dose; 0% is about no effect
LASV entry inh – qHTS for Inhibitors of binding or entry into cells for Lassa Virus; Lassa virus pseudotype entry inhibition, cell reporter; Potency, µM (doses to about 37.9 µM), for inactives: at the highest dose activity change, negative = inhibition, usual class: inhibitors; 300,000 compounds, 1.2% hits; AID 540256, 2011; calls by dose curve; tested in HEK293 cells; also: potency is read from the fitted curve at half-maximal effect; % is scaled to controls: 0 for no effect and ±100 for the full control effect; nearly all actives have a fitted effect of over 50% in size
AMA1-RON2 inh – qHTS for Inhibitors of AMA1-RON; Towards Development of Antimalarial Drug Lead: Primary Screen. Plasmodium falciparum AMA1 (3D7) - RON2 peptide interaction. AlphaScreen AMA1-biotinylated RON2 peptide binding. Potency, µM (top dose mostly 58.2 µM), without a hit: at the highest dose activity change, negative = inhibition, hits mostly inhibitors. 360,000 compounds, 0.2% hits; active = well fitted inhibition curve with a large enough effect; inconclusive = small, poorly fitted or top-dose-only effect; inactive = no such curve, though single readings can be large or run the other way;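 also: potency is read from the fitted curve at half-maximal effect; 0% = vehicle wells and -100% = peptide control; nearly all actives have a fitted effect of over 45% in size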
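AMA1 (3D7) with his tag at 25 nM final met compounds first, then biotinylated RON2 peptide at 25 nM; detection used donor plus acceptor beads, 10 µg/mL apiece, read by AlphaScreen after 30 min at room temperature.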
Starred values were filed as active, the others as inactive; ! = repeats disagree; [ ] = dose if it differs, or a comment. The sample as a whole holds a higher share of hits than the screen did.

Screening CCCCCn1c(N)c(C(=O)NCCN2CCOCC2)c2nc3ccccc3nc21 returned Shiga inhibitor -2, Marburg entry inh inconclusive, CHX counter 6, LASV entry inh inconclusive and AMA1-RON2 inh 28%.
O=C(CSc1cccs1)Nc1cccc2ccccc12 was read as Shiga inhibitor active, Marburg entry inh 1%, CHX counter 50*, LASV entry inh 19% and AMA1-RON2 inh 22%.
`CC(=O)Nc1ccc(NC(=O)c2oc3cc(C)c(C)cc3c2C)cc1` gave Shiga inhibitor -3, CHX counter -2 and AMA1-RON2 inh 5%.
For COc1cc(/C=C/c2nnc3c4ccccc4ncn23)cc(OC)c1OC the results were Shiga inhibitor 14, Marburg entry inh inconclusive, CHX counter 14*, LASV entry inh inconclusive and AMA1-RON2 inh 5%[2.32 µM].
`O=C(COC(=O)C1CC2C=CC1C2)Nc1ccccc1F` (stereo unspecified) gave Shiga inhibitor 72*, Marburg entry inh 19%[46.1 µM], CHX counter 38*, LASV entry inh 9% and AMA1-RON2 inh -3%.
Screening COc1cccc(C(=O)Nc2ccc3[nH]ncc3c2)c1 returned Shiga inhibitor 23, Marburg entry inh inconclusive, CHX counter 24*, LASV entry inh inconclusive and AMA1-RON2 inh -3%.
Screening O=C(COC(=O)c1cncc(Br)c1)NC1CCCCC1 returned Shiga inhibitor 2, Marburg entry inh 14%[46.1 µM], CHX counter -6, LASV entry inh -2%[46.1 µM] and AMA1-RON2 inh -3%.
For CC(C)c1ccc2[nH]c(O)c(N=NC(=O)c3cccc(S(=O)(=O)N4CCCCC4)c3)c2c1 the results were Shiga inhibitor -1, Marburg entry inh 10µM*, CHX counter -4, LASV entry inh inconclusive and AMA1-RON2 inh 0%.
For O=C(CSc1nc2ccccc2o1)NCC(=O)c1ccccc1 the results were Shiga inhibitor 11, Marburg entry inh 4%, CHX counter 15, LASV entry inh 6% and AMA1-RON2 inh 2%.
For C#CCNC(=O)C(C)c1ncc(C(F)(F)F)cc1Cl (stereo unspecified) the results were Shiga inhibitor -7, Marburg entry inh 16%[46.1 µM], CHX counter 3, LASV entry inh 2% and AMA1-RON2 inh 26%.
Screening CCCCCCC(C)(C)c1ccc([C@@H]2C[C@H](O)CC[C@@H]2CCCO)c(O)c1 returned Marburg entry inh 13µM*.
For COc1ccc(S(=O)(=O)N2CCOCC2)cc1C(=O)N(C)CCOc1ccc(Cl)cc1 the results were AMA1-RON2 inh 2%.
For O=C(COc1ccccc1N1C(=O)c2ccccc2C1=O)c1ccc(Cl)cc1 the results were Shiga inhibitor 34*, Marburg entry inh -12%, CHX counter 20*, LASV entry inh 1% and AMA1-RON2 inh -5%.
COCc1nc2ccccc2n1Cc1ccccc1 was read as Shiga inhibitor 17, Marburg entry inh 15%, CHX counter 20*, LASV entry inh 24% and AMA1-RON2 inh 5%.
Cn1cc(S(=O)(=O)N2CCOCC2)cc1C(=O)NCc1ccccc1Cl was read as Shiga inhibitor -7, CHX counter 1 and AMA1-RON2 inh -5%.
Cc1ccc(-c2cc(Cc3ccc(F)cc3)c(=O)[nH]n2)cc1 was read as Shiga inhibitor 29, CHX counter 20* and AMA1-RON2 inh -3%.
Screening Clc1ccc2nc(N3CCCCC3)sc2c1 returned Shiga inhibitor 82*, Marburg entry inh inconclusive, CHX counter 39*, LASV entry inh inconclusive and AMA1-RON2 inh -23%.
Screening c1ccc(Nc2ncnc3sccc23)cc1 returned Shiga inhibitor 34, Marburg entry inh 16%[46.1 µM], CHX counter 8, LASV entry inh -8%[46.1 µM] and AMA1-RON2 inh 7%.
Clc1ccc(-c2ccc(SCc3ccccn3)nn2)cc1 was read as Shiga inhibitor 59*, Marburg entry inh -2%, CHX counter 41*, LASV entry inh 14% and AMA1-RON2 inh -2%.
Nc1ccccc1-c1nc2ccccc2s1 was read as Shiga inhibitor 106*, Marburg entry inh inconclusive, CHX counter 41*, LASV entry inh 10% and AMA1-RON2 inh 135%.
`O=C(NCC(=O)N1CCCC1)c1ccc(Br)o1` gave Shiga inhibitor 13, Marburg entry inh inconclusive, CHX counter 6, LASV entry inh 6% and AMA1-RON2 inh 15%.
Screening CNC(=S)Nc1cccc(-c2cnc3ccccc3n2)c1 returned Shiga inhibitor 58*, Marburg entry inh inconclusive, CHX counter 26*, LASV entry inh inconclusive and AMA1-RON2 inh 23%.
Screening CCCCCc1cc(=O)oc2c(C(CCN3CCCCC3)c3ccc(OC)cc3)c(OC)cc(OC)c12 (stereo unspecified) returned Shiga inhibitor -18, CHX counter -14 and AMA1-RON2 inh -22%.
Cc1cc(C(=O)N/N=C2\CC(=O)c3ccccc32)c(C)n1-c1ccc(F)cc1 was read as Shiga inhibitor 41*, CHX counter 23* and AMA1-RON2 inh 86%.
Screening CCOc1ccc(CNCc2c(C(=O)O)c(C)n(Cc3ccc(F)cc3Cl)c2C)cc1 returned Marburg entry inh inconclusive and LASV entry inh 8%[46.1 µM].
`Cc1ccc(C(=O)Nc2nnc(C3CCCCC3)s2)o1` gave Shiga inhibitor 90*, Marburg entry inh inconclusive, CHX counter 21*, LASV entry inh inconclusive and AMA1-RON2 inh -1%.
O=c1c2ccccc2nc(/C=C/c2ccc(O)cc2)n1-c1ccc(O)cc1 was read as Shiga inhibitor -4, CHX counter 0 and AMA1-RON2 inh 0%.
Cc1cc(C)n2nc(SCc3c(F)cccc3Cl)nc2n1 was read as Shiga inhibitor 23, CHX counter 13 and AMA1-RON2 inh 14%.
`COc1ccc(/C(N)=N/OC(=O)c2ccc3c(c2)OCO3)cc1` gave Shiga inhibitor 46*, Marburg entry inh 7%, CHX counter 52*, LASV entry inh inconclusive and AMA1-RON2 inh 12%.
`COC(=O)[C@@]1(Cc2ccc(F)cc2)[C@H]2c3cc(C(=O)N(C)C)n(Cc4ccccc4)c3C[C@H]2CN1C(=O)c1ccccc1` gave Shiga inhibitor -11, Marburg entry inh 13µM*, CHX counter -3, LASV entry inh inconclusive and AMA1-RON2 inh -1%.
Cc1cc(C(=O)Nc2ccc(S(=O)(=O)N3CCCC3)cc2)no1 was read as Shiga inhibitor 31, Marburg entry inh -16%, CHX counter -2, LASV entry inh 19% and AMA1-RON2 inh -3%.
For COc1ccc(-c2ccc(NS(=O)(=O)c3ccc(OC)c(OC)c3)cc2)nn1 the results were LASV entry inh -14%[46.1 µM].
`COc1ccc(OCC(=O)Nc2nc3ccc(NC(C)=O)cc3s2)cc1` gave Shiga inhibitor 28, CHX counter 1 and AMA1-RON2 inh -22%.
